# PubChem BioAssay (Tox21)
# Inconclusive results are not listed. Entries that show only a call come without a potency. A structure can be active in one record and inactive in another. Calls of active or inactive are those of the source. Unless noted, calls come from the whole dose curve; as a rule, active = well fitted curve in the direction sought with a large enough effect in the repeat runs; inconclusive = weak or mixed curves; inactive = no such curve, though single readings can be large; an effect the other way counts as inactive or inconclusive.
# Key:
# [1] = qHTS assay to identify small molecule antagonists of the peroxisome proliferator-activated receptor delta (PPARd) signaling pathway - cell viability counter screen (AID 743213); note: nearly all actives have a fitted effect of over 50% in size; note: potency is the fitted concentration of half-maximal effect
# How it was run: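 Viability counter-screen, qHTS format: PPARd-bla HEK293H, L165041 300 nM final, 17 h compound exposure at 37 C, CellTiter-Glo luminescence after 30 min RT.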
# [2] = qHTS assay to identify small molecule agonists of the farnesoid-X-receptor (FXR) signaling pathway - cell viability counter screen (AID 743218); note: nearly all actives have a fitted effect of over 45% in size; note: potency is the fitted concentration of half-maximal effect
# How it was run: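 In GeneBLAzer FXR-UAS-bla HEK 293T cells, compounds act for 16 h at 37 C. Cell viability is then scored in the reporter wells by CellTiter-Glo, 30 min at RT, luminescence.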
# [3] = qHTS assay to identify small molecule antagonists of the farnesoid-X-receptor (FXR) signaling pathway - cell viability counter screen (AID 743221; active = well fitted cell-killing curve with a large enough effect in the repeat runs, not every such curve was filed as active; note: nearly all actives have a fitted effect of over 50% in size; note: potency is the fitted concentration of half-maximal effect)
# How it was run: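 Multiplexed counter screen: viability of FXR-bla HEK 293T cells under agonist stimulation by chenodeoxycholic acid (50 uM, final) and test compound for 16 h at 37 C, measured by CellTiter-Glo luminescence in the reporter wells.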
# [4] = qHTS assay to identify small molecule agonists of the vitamin D receptor (VDR) signaling pathway - cell viability counter screen (AID 743224); note: nearly all actives have a fitted effect of over 50% in size; note: potency is the fitted concentration of half-maximal effect
# How it was run: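 VDR-bla cell line, quantitative HTS format; 16 h compound incubation (37C, 5% CO2); ATP-based CellTiter-Glo luminescence measured in the reporter assay wells.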
# [5] = qHTS assay to identify small molecule antagonists of the vitamin D receptor (VDR) signaling pathway - cell viability counter screen (AID 743225); note: nearly all actives have a fitted effect of over 50% in size; note: potency is the fitted concentration of half-maximal effect
# How it was run: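 HEK293T VDR-bla; cpd + 1a,25-(OH)2D3 3 nM final, 16 h 37C/5% CO2; B/G FRET substrate 2 h RT; then CellTiter-Glo 30 min RT, luminescence.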
# [6] = qHTS assay to identify small molecule agonists of the NFkB signaling pathway (AID 1159509; active = well fitted curve in the direction sought with a large enough effect in the signal ratio in the repeat runs, not every such curve was filed as active; the % refers to the signal ratio; note: series mostly up to about 61 µM)
# How it was run: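 ME-180 NFkB-bla, 2,000 cells/well, overnight plating; cpd pinned in DMSO, 5 h 37 C; B/G FRET substrate 1.5 h RT; ex 405, em 460/530 nm.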
# [7] = qHTS assay to identify small molecule agonists of the endoplasmic reticulum stress response signaling pathway (AID 1159516; active = well fitted activation curve with a large enough effect in the signal ratio in the repeat runs, not every such curve was filed as active; the % refers to the signal ratio)
# How it was run: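 ER stress element reporter (bla) in HeLa. 1,500 cells/well, overnight attachment; 5 hr compound; 2 hr RT substrate; dual-emission fluorescence.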
# [8] = qHTS assay to identify small molecule agonists of the endoplasmic reticulum stress response signaling pathway - cell viability counter screen (AID 1159517; calls by dose curve)
# How it was run: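 CellTiter-Glo was added to wells already read for beta-lactamase FRET, and luminescence was recorded 30 min later. Cells: ESRE-bla HeLa, 1,500 per well, compound exposure 5 hr at 37 C.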
# [9] = qHTS assay to identify small molecule antagonists of the retinoid-related orphan receptor gamma (ROR-gamma) signaling pathway - cell viability counter screen (AID 1159520); note: nearly all actives have a fitted effect of over 50% in size; note: potency is the fitted concentration of half-maximal effect
# How it was run: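 Tet-on ROR gamma CHO cells (1,000/well) were plated 4 hr, given compounds in DMSO for 2 hr at 37 C, then induced with 1 uM final doxycycline for 16 hr. Viability was read as ATP by CellTiter-Glo luminescence after 30 min.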
# [10] = biological target: Nuclear receptor ROR-gamma (Homo sapiens) (UniProt P51449); experiment: qHTS assay to identify small molecule antagonists of the retinoid-related orphan receptor gamma (ROR-gamma) signaling pathway (AID 1159521; note: nearly all actives have a fitted effect of over 50% in size; note: potency is the fitted concentration of half-maximal effect)
# How it was run: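 Cells were plated, rested 4 h at 37 C, exposed to compounds for 2 h, then given 1 uM final doxycycline hyclate to induce RORγ expression. After 16 h, ONE-Glo luminescence from the ROR response element reporter was measured.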
# [11] = qHTS assay to identify small molecule agonists of the peroxisome proliferator-activated receptor delta (PPARd) signaling pathway - cell viability counter screen (AID 743211); note: nearly all actives have a fitted effect of over 55% in size; note: potency is the fitted concentration of half-maximal effect
# How it was run: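 Counter screen for cytotoxicity run in parallel with the PPARd reporter screen. Beta-lactamase reporter HEK293H cells exposed to compounds 17 h; ATP-based CellTiter-Glo luminescence quantified viability.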
# [12] = biological target: Bile acid receptor (Homo sapiens) (UniProt Q96RI1); experiment: qHTS assay to identify small molecule agonists of the farnesoid-X-receptor (FXR) signaling pathway (AID 743220; active = well fitted activation curve with a large enough effect in the signal ratio in the repeat runs, not every such curve was filed as active; the % refers to the signal ratio)
# How it was run: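 Beta-lactamase reporter under UAS control in GeneBLAzer FXR HEK 293T cells (5000/well) measured with LiveBLAzer FRET substrate after 2 h at room temperature. Compound exposure lasted 16 h at 37C.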
# [13] = qHTS assay to identify small molecule agonists of the AP-1 signaling pathway - cell viability counter screen (AID 1159525; calls by dose curve; note: nearly all actives have a fitted effect of over 55% in size)
# How it was run: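 ME-180 AP-1-bla, 2500 cells/well, Opti-MEM + 0.5% dialyzed FBS; overnight 37 °C; cpd 15-pt titration, 5 h 37 °C; CellTiter-Glo 30 min RT; luminescence read; normalised to TOAB and DMSO controls.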
# [14] = qHTS assay to identify small molecule agonists of the AP-1 signaling pathway (AID 1159526; calls by dose curve)
# [15] = biological target: Peroxisome proliferator-activated receptor delta (Homo sapiens) (UniProt Q03181); experiment: qHTS assay to identify small molecule agonists of the peroxisome proliferator-activated receptor delta (PPARd) signaling pathway (AID 743212; calls by dose curve)
# How it was run: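 A PPARd-bla HEK293H line with beta-lactamase under an Upstream Activator Sequence is treated with compounds at 37 C. Substrate loading for 2 h at room temperature precedes the fluorescence measurement.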
# [16] = biological target: Peroxisome proliferator-activated receptor delta (Homo sapiens) (UniProt Q03181); experiment: qHTS assay to identify small molecule antagonists of the peroxisome proliferator-activated receptor delta (PPARd) signaling pathway (AID 743215; active = well fitted inhibition curve with a large enough effect in the signal ratio in the repeat runs, not every such curve was filed as active; the % refers to the signal ratio;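 note: cells stimulated with agonist L165041 at 300 nM final during compound exposure; series mostly up to about 62 µM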)
# How it was run: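 Antagonist-mode beta-lactamase reporter screen: HEK293H cells with UAS-bla under PPARd control, stimulated by 300 nM L165041 (final) alongside test compound for 17 h at 37 C, then FRET fluorescence after 2 h substrate incubation.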
# [17] = biological target: Vitamin D3 receptor (Homo sapiens) (UniProt P11473); experiment: qHTS assay to identify small molecule agonists of the vitamin D receptor (VDR) signaling pathway (AID 743222; calls by dose curve)
# How it was run: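 Agonist activity measured in VDR-bla reporter cells. Exposure 16 h, 37C, 5% CO2; detection by B/G FRET substrate, 2 h RT.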
# [18] = biological target: Vitamin D3 receptor (Homo sapiens) (UniProt P11473); experiment: qHTS assay to identify small molecule antagonists of the vitamin D receptor (VDR) signaling pathway (AID 743223; active = well fitted inhibition curve with a large enough effect in the signal ratio in the repeat runs, not every such curve was filed as active; the % refers to the signal ratio)
# How it was run: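 Cells carrying a VDR-driven beta-lactamase reporter (VDR-bla) were co-treated with compound and 3 nM final 1alpha,25-dihydroxyvitamin D3 for 16 h at 37C; reporter activity was measured as FRET substrate fluorescence after 2 h at room temperature.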
# [19] = biological target: Bile acid receptor (Homo sapiens) (UniProt Q96RI1); experiment: qHTS assay to identify small molecule antagonists of the farnesoid-X-receptor (FXR) signaling pathway (AID 743217; active = well fitted inhibition curve with a large enough effect in the signal ratio in the repeat runs, not every such curve was filed as active; the % refers to the signal ratio)
# How it was run: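 Beta-lactamase reporter under UAS control in HEK 293T cells; compound exposure 16 h at 37 °C in the presence of chenodeoxycholic acid (50 uM final); signal from B/G FRET substrate after 2 h at room temperature.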
# Sequence of Vitamin D3 receptor (Homo sapiens) (P11473 whole entry, looked up): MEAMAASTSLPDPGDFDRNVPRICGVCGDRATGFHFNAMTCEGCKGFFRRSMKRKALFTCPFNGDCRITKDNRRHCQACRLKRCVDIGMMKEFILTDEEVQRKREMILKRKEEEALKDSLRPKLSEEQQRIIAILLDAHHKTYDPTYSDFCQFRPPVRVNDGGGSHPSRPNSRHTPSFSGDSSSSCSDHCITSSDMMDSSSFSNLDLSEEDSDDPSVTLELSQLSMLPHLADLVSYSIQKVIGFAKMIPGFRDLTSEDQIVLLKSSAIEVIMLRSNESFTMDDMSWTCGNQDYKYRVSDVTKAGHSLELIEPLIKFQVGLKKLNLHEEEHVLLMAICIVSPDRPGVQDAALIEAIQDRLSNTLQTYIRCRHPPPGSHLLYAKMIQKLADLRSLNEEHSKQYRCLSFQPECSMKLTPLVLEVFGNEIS
# Sequence of Bile acid receptor (Homo sapiens) (Q96RI1 whole entry, looked up): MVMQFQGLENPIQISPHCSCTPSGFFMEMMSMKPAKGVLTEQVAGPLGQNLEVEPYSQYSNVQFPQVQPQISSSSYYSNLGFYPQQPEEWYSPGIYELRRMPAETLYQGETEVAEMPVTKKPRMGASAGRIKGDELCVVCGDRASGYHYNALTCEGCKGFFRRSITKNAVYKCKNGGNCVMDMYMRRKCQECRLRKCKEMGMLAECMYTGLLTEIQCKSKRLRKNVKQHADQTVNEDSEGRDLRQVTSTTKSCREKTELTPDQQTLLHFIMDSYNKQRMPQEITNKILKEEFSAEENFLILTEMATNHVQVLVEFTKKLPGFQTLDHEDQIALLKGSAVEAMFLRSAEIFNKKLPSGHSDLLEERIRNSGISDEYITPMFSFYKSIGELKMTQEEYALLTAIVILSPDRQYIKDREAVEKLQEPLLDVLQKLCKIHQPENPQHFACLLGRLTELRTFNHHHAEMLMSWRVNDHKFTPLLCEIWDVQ
# Sequence of Peroxisome proliferator-activated receptor delta (Homo sapiens) (Q03181 whole entry, looked up): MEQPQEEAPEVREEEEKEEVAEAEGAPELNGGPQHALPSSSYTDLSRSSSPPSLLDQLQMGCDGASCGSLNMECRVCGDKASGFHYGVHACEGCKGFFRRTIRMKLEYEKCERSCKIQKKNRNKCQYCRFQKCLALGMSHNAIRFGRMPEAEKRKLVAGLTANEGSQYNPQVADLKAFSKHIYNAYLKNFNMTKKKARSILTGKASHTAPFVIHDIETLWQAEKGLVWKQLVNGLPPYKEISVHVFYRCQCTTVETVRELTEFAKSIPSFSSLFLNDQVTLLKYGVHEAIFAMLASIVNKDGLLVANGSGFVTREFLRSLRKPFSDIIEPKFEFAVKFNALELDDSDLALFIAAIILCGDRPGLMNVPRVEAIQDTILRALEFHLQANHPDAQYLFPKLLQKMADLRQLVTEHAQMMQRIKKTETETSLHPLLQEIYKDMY
SMILES,Potency [1],Potency [2],Potency [3],Potency [4],Potency [5],Potency [6],Potency [7],Potency [8],Potency [9],Potency [10],Potency [11],Potency [12],Potency [13],Potency [14],Potency [15],Potency [16],Potency [17],Potency [18],Potency [19]
Brc1cc(Br)c(Oc2cc(Br)c(Br)cc2Br)cc1Br,23.9 µM (active),inactive,inactive,23.9 µM (active),inactive,inactive,inactive,inactive,inactive,inactive,–,–,–,–,–,–,–,–,–
O=c1c(O)c(-c2ccc(O)cc2)oc2cc(O)cc(O)c12,inactive,–,inactive,inactive,inactive,inactive,inactive,inactive,inactive,–,inactive,inactive,inactive,inactive,–,–,–,–,–
C[C@]12CC[C@@H]3c4ccc(O)cc4CC[C@H]3[C@@H]1CC[C@@H]2OC(=O)CCC1CCCC1,inactive,inactive,inactive,43.6 µM (active) and inactive,inactive,inactive,inactive,inactive,43.3 µM (active),30.6 µM (active),–,inactive,–,–,inactive,inactive,inactive,inactive,–
N#CCCN(CCO)CCO,inactive,–,inactive,inactive,inactive,inactive,inactive,inactive,inactive,inactive,–,–,inactive,–,inactive,–,inactive,inactive,inactive
Cc1ccc2c(Br)cc(Br)c(O)c2n1,inactive,inactive,inactive,inactive,–,inactive,inactive,inactive,–,–,inactive,–,–,–,inactive,–,inactive,inactive,–
CC(=O)N/N=C/c1ccc([N+](=O)[O-])o1,inactive,inactive,inactive,inactive,inactive,inactive,inactive,inactive,–,–,inactive,–,–,inactive,inactive,inactive,inactive,–,–
CCCCCCCC/C=C\CCCCCCCCO,inactive,inactive,inactive,inactive,inactive,inactive,–,inactive,inactive,inactive,inactive,–,inactive,inactive,inactive,–,inactive,inactive,–
O=C1NC(=O)c2cc([N+](=O)[O-])ccc21,inactive,inactive,inactive,–,inactive,inactive,–,inactive,inactive,inactive,inactive,–,inactive,–,inactive,–,–,–,–
CC(=O)NC1(c2cccc(F)c2)CCN(CC[C@@]2(c3ccc(Cl)c(Cl)c3)CN(c3ccccc3)C(=O)CO2)CC1,21.9 µM (active),15.5 µM (active),24.6 µM (active),39 µM (active),43.8 µM (active),inactive,inactive,–,–,38.7 µM (active),13.8 µM (active),–,inactive,inactive,–,–,inactive,–,–
CC(=O)Nc1cc(S(=O)(=O)O)cc2cc(S(=O)(=O)O)c(N=Nc3ccccc3)c(O)c12,inactive,inactive,inactive,inactive,inactive,inactive,inactive,inactive,–,–,inactive,–,inactive,inactive,inactive,–,inactive,inactive,–
CCC(C)COC(C)=O (stereo unspecified),inactive,inactive,inactive,inactive,inactive,inactive,inactive,–,inactive,inactive,inactive,–,inactive,inactive,inactive,–,–,–,inactive
Cc1cc(O)ccc1O,inactive,–,inactive,inactive,inactive,inactive,inactive,inactive,–,24.6 µM (active),inactive,inactive,–,–,inactive,inactive,inactive,inactive,inactive
COC(=O)[C@H]1[C@H]2C[C@@H]3c4[nH]c5cc(OC)ccc5c4CCN3C[C@H]2C[C@@H](OC(=O)/C=C/c2ccc(O)c(OC)c2)[C@@H]1OC,10.6 µM (active),8.41 µM (active),18.8 µM (active),–,inactive,inactive,inactive,inactive,–,13.3 µM (active),8.41 µM (active),–,inactive,inactive,–,–,–,–,–
CCCCC(CC)CN (stereo unspecified),–,–,–,inactive,–,inactive,inactive,–,inactive,–,–,–,inactive,inactive,–,inactive,inactive,inactive,–
Nc1nc2ccc([N+](=O)[O-])cc2s1,–,–,inactive,inactive,–,inactive,inactive,inactive,inactive,–,–,–,–,–,–,–,–,–,–
CC(CC1c2ccccc2CCc2ccccc21)CN(C)C (stereo unspecified),–,inactive,inactive,inactive,–,inactive,inactive,inactive,inactive,–,–,inactive,–,–,–,inactive,–,–,inactive
C=CC(=O)[O-].C=CC(=O)[O-].[Zn+2],inactive,inactive,inactive,inactive,inactive,inactive,–,inactive,inactive,inactive,inactive,–,inactive,–,inactive,–,inactive,inactive,–
Cc1ccco1,inactive,inactive,inactive,inactive,inactive,inactive,inactive,–,inactive,inactive,inactive,–,–,inactive,–,–,inactive,inactive,–
O=C(OC(=O)c1ccccc1)c1ccccc1,–,–,inactive,inactive,inactive,inactive,inactive,–,inactive,inactive,inactive,–,inactive,inactive,inactive,inactive,–,–,–
